Measured values from PubChem BioAssay (NCI).
About 83,000 compounds went through this panel and 20% of them were active in at least one assay; those are over-represented in the sample as a whole.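 Values shown are percent growth following 48 h exposure of cells in 96-well plates to a single concentration of compound; below 10 was considered active.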 Calls of active or inactive are those of the source.

Legend:
Assay in all cases: NCI-60 one-dose screen, 48 h (100 = growth as untreated, 0 = no growth, -100 = all killed)
NCI-H23 lung = details: 10 µM unless noted
NCI-H226 lung = details: 10 µM unless noted
NCI-H322M lung = details: 10 µM unless noted
HOP-62 NSCLC = details: 10 µM unless noted
NCI-H460 lung = details: 10 µM unless noted
HOP-92 NSCLC = details: 10 µM
NCI-H522 lung = details: 10 µM unless noted
A549/ATCC NSCLC = details: 10 µM unless noted
786-0 renal = details: 10 µM unless noted
COLO 205 colon = details: 10 µM unless noted
DU-145 prostate = details: 10 µM unless noted
K-562 leukemia = details: 10 µM unless noted
MALME-3M melanoma = details: 10 µM unless noted
MDA-MB-231 breast = details: 10 µM unless noted
RXF 393 renal = details: 10 µM unless noted
SF-268 CNS = details: 10 µM unless noted
SF-295 CNS = details: 10 µM unless noted
SF-539 CNS = details: 10 µM unless noted
UACC-257 melanoma = details: 10 µM unless noted

Measured: growth

O=[N+]([O-])c1cc(/C=N/Nc2nc(N/N=C/c3ccc(Cl)c([N+](=O)[O-])c3)nc(N3CCCCC3)n2)ccc1Cl
inactive: NCI-H23 lung 81.8% | NCI-H226 lung 61.4% | NCI-H322M lung 71.3% | HOP-62 NSCLC 43.7% | NCI-H460 lung 98.7% | HOP-92 NSCLC 123% | NCI-H522 lung 51.9% | A549/ATCC NSCLC 111% | 786-0 renal 109% | COLO 205 colon 100% | DU-145 prostate 29.6% | K-562 leukemia 31.7% | MALME-3M melanoma 101% | MDA-MB-231 breast 48.3% | RXF 393 renal 99.9% | SF-268 CNS 64.9% | SF-295 CNS 93.2% | SF-539 CNS 36.3% | UACC-257 melanoma 51.1%

CCN1CCN(Cc2cn(-c3ccc(S(N)(=O)=O)cc3)nn2)CC1
inactive: NCI-H23 lung 108% | NCI-H226 lung 96.5% | NCI-H322M lung 106% | HOP-62 NSCLC 107% | NCI-H460 lung 108% | HOP-92 NSCLC 104% | NCI-H522 lung 97.8% | A549/ATCC NSCLC 109% | 786-0 renal 102% | COLO 205 colon 109% | DU-145 prostate 108% | K-562 leukemia 104% | MALME-3M melanoma 111% | MDA-MB-231 breast 104% | RXF 393 renal 116% | SF-268 CNS 103% | SF-295 CNS 105% | SF-539 CNS 99.3% | UACC-257 melanoma 107%

NC(=O)c1c(NC(=O)c2ccc(F)cc2F)sc2c1CCC(=O)C2
inactive: NCI-H23 lung 18.5% | NCI-H226 lung 88% | NCI-H322M lung 99.8% | HOP-62 NSCLC 104% | NCI-H460 lung 109% | HOP-92 NSCLC 66.1% | NCI-H522 lung 10.2% | A549/ATCC NSCLC 106% | 786-0 renal 83.4% | COLO 205 colon 98.7% | DU-145 prostate 101% | K-562 leukemia 15.8% | MALME-3M melanoma 63.8% | MDA-MB-231 breast 39.2% | RXF 393 renal 85.1% | SF-268 CNS 34.7% | SF-295 CNS 99.7% | SF-539 CNS 16.3% | UACC-257 melanoma 81.8%

CC1=CC(=O)C2=C(C)CC(OC(=O)CCc3ccccc3)[C@@H]3[C@H](OC(=O)[C@@H]3C)[C@@H]12 (stereo not given in full)
inactive: NCI-H23 lung 95.4% | NCI-H226 lung 97.9% | NCI-H322M lung 96.8% | HOP-62 NSCLC 102% | NCI-H460 lung 103% | HOP-92 NSCLC 92.6% | NCI-H522 lung 77.4% | A549/ATCC NSCLC 89% | 786-0 renal 92.6% | COLO 205 colon 95.2% | DU-145 prostate 101% | K-562 leukemia 84.2% | MALME-3M melanoma 113% | MDA-MB-231 breast 96.8% | RXF 393 renal 122% | SF-268 CNS 98.8% | SF-295 CNS 90.7% | SF-539 CNS 94.1% | UACC-257 melanoma 91.6%

COC(=O)C(Cc1ccccc1)Nc1nc(NC(Cc2ccccc2)C(=O)OC)nc(N2CCOCC2)n1 (stereo not given)
inactive: NCI-H23 lung 107% | NCI-H226 lung 102% | NCI-H322M lung 97.4% | HOP-62 NSCLC 97.3% | NCI-H460 lung 107% | HOP-92 NSCLC 119% | NCI-H522 lung 91% | A549/ATCC NSCLC 108% | 786-0 renal 100% | COLO 205 colon 105% | DU-145 prostate 112% | K-562 leukemia 91.6% | MALME-3M melanoma 105% | MDA-MB-231 breast 103% | RXF 393 renal 113% | SF-268 CNS 103% | SF-295 CNS 108% | SF-539 CNS 98% | UACC-257 melanoma 103%

O=C(CSc1nnc(-c2ccc3nc(-c4ccccc4)[nH]c3c2)o1)Nc1ccc(C(=O)/C=C/c2ccccc2)cc1
inactive: NCI-H23 lung 100% | NCI-H226 lung 106% | NCI-H322M lung 102% | HOP-62 NSCLC 104% | NCI-H460 lung 113% | HOP-92 NSCLC 149% | NCI-H522 lung 93.4% | A549/ATCC NSCLC 106% | 786-0 renal 102% | COLO 205 colon 110% | DU-145 prostate 107% | K-562 leukemia 112% | MALME-3M melanoma 94.5% | MDA-MB-231 breast 105% | RXF 393 renal 114% | SF-268 CNS 109% | SF-295 CNS 109% | SF-539 CNS 96.8% | UACC-257 melanoma 103%

COc1ccc(-n2c(/C=C3\C(=O)Nc4ccccc43)ccc2CO)cc1
inactive: NCI-H23 lung 104% | NCI-H226 lung 95.3% | NCI-H322M lung 104% | HOP-62 NSCLC 95.1% | NCI-H460 lung 113% | HOP-92 NSCLC 91.5% | NCI-H522 lung 89.6% | A549/ATCC NSCLC 97% | 786-0 renal 99.1% | COLO 205 colon 114% | DU-145 prostate 106% | K-562 leukemia 90.9% | MALME-3M melanoma 72.2% | MDA-MB-231 breast 95% | RXF 393 renal 99.7% | SF-268 CNS 99.2% | SF-295 CNS 105% | SF-539 CNS 97.5% | UACC-257 melanoma 105%

COc1cc(/C=C/C(=O)c2ccc(NC(=O)CSc3nnc(-c4ccc(-c5nc6ccc(Cl)cc6[nH]5)cc4)o3)cc2)cc(OC)c1OC
inactive: NCI-H23 lung 101% | NCI-H226 lung 104% | NCI-H322M lung 99.6% | HOP-62 NSCLC 89.8% | NCI-H460 lung 98.7% | HOP-92 NSCLC 115% | NCI-H522 lung 76.1% | A549/ATCC NSCLC 99.5% | 786-0 renal 109% | COLO 205 colon 106% | DU-145 prostate 94% | K-562 leukemia 60.1% | MALME-3M melanoma 95.5% | MDA-MB-231 breast 79.1% | RXF 393 renal 84.1% | SF-268 CNS 91.8% | SF-295 CNS 95.6% | SF-539 CNS 94.2% | UACC-257 melanoma 88.1%

Cc1ccc(NC(=O)c2ccc(CN3CCOCC3)c(C(F)(F)F)c2)cc1Oc1ccc(-c2[nH]nc3ncnc(N)c23)cc1
inactive: NCI-H23 lung 84.6% | NCI-H226 lung 66% | NCI-H322M lung 72% | HOP-62 NSCLC 86.9% | NCI-H460 lung 66.3% | HOP-92 NSCLC 50.8% | NCI-H522 lung 62.5% | A549/ATCC NSCLC 65.1% | 786-0 renal 69.2% | COLO 205 colon 18.8% | DU-145 prostate 76.9% | K-562 leukemia 20% | MALME-3M melanoma 27.4% | MDA-MB-231 breast 54.3% | RXF 393 renal 40.5% | SF-268 CNS 81.6% | SF-295 CNS 63.2% | SF-539 CNS 49.3% | UACC-257 melanoma 48.7%

Nc1cc(F)ccc1NC(=O)c1ccc(NC(=O)C/C=C/c2cccnc2)cc1
inactive: NCI-H23 lung 62.5% | NCI-H226 lung 70.8% | NCI-H322M lung 67% | HOP-62 NSCLC 48.7% | NCI-H460 lung 56.8% | HOP-92 NSCLC 25.2% | NCI-H522 lung 15.2% | A549/ATCC NSCLC 55.9% | 786-0 renal 72.6% | COLO 205 colon 21.2% | DU-145 prostate 23.7% | K-562 leukemia 26% | MALME-3M melanoma 47.6% | MDA-MB-231 breast 57.2% | RXF 393 renal 87.1% | SF-268 CNS 53.7% | SF-295 CNS 41.6% | SF-539 CNS 11.9% | UACC-257 melanoma 55.8%

CC(=O)c1nnn(-c2c(C(=O)n3nc(C)cc3C)sc(=S)n2-c2ccccc2)c1C
inactive: NCI-H23 lung 106% | NCI-H226 lung 95.7% | NCI-H322M lung 107% | HOP-62 NSCLC 107% | NCI-H460 lung 113% | HOP-92 NSCLC 113% | NCI-H522 lung 99.8% | A549/ATCC NSCLC 103% | 786-0 renal 111% | COLO 205 colon 108% | DU-145 prostate 109% | K-562 leukemia 102% | MALME-3M melanoma 67.7% | MDA-MB-231 breast 89.2% | RXF 393 renal 103% | SF-268 CNS 106% | SF-295 CNS 109% | SF-539 CNS 96.6% | UACC-257 melanoma 101%

Clc1cccc(/C=N/Nc2nc(N/N=C/c3cccc(Cl)c3Cl)nc(N3CCCCC3)n2)c1Cl
inactive: NCI-H23 lung 99.7% | NCI-H226 lung 97.5% | NCI-H322M lung 90% | HOP-62 NSCLC 98.2% | NCI-H460 lung 33.8% | HOP-92 NSCLC 86.2% | NCI-H522 lung 76.6% | A549/ATCC NSCLC 55.6% | 786-0 renal 102% | COLO 205 colon 90.3% | DU-145 prostate 73.4% | K-562 leukemia 78.1% | MALME-3M melanoma 92.5% | MDA-MB-231 breast 84.2% | RXF 393 renal 112% | SF-268 CNS 86.4% | SF-295 CNS 92.7% | SF-539 CNS 84.3% | UACC-257 melanoma 100%

CCCCc1nc(/C=N/Nc2nc(Nc3ccccc3)nc(Nc3ccc(S(N)(=O)=O)cc3)n2)c(Cl)[nH]1
inactive: NCI-H23 lung 101% | NCI-H226 lung 99% | NCI-H322M lung 99.1% | HOP-62 NSCLC 101% | NCI-H460 lung 100% | HOP-92 NSCLC 60.1% | NCI-H522 lung 41.9% | A549/ATCC NSCLC 108% | 786-0 renal 95.3% | COLO 205 colon 72% | DU-145 prostate 84.6% | K-562 leukemia 38% | MALME-3M melanoma 99.7% | MDA-MB-231 breast 67% | RXF 393 renal 117% | SF-268 CNS 65.9% | SF-295 CNS 102% | SF-539 CNS 81.2% | UACC-257 melanoma 108%

Nc1ccccc1NC(=O)c1ccc(NC(=O)C/C=C/c2cccnc2)cc1
inactive: NCI-H23 lung 41.6% | NCI-H226 lung 46.6% | NCI-H322M lung 47.6% | HOP-62 NSCLC 36.5% | NCI-H460 lung 46.8% | HOP-92 NSCLC 11.3% | A549/ATCC NSCLC 47.2% | 786-0 renal 53.3% | COLO 205 colon 10.3% | DU-145 prostate 14.1% | K-562 leukemia 17.1% | MALME-3M melanoma 18.1% | MDA-MB-231 breast 50.5% | SF-268 CNS 35.3% | SF-295 CNS 34.9% | UACC-257 melanoma 26.6%
active: NCI-H522 lung 7.23% | RXF 393 renal -13.9% | SF-539 CNS 7.57%

O=C1CC(=O)N2CSCN(C(c3ccccc3)c3nc4ncncc4[nH]3)C2=N1 (stereo not given)
inactive: NCI-H23 lung 99.7% | NCI-H226 lung 107% | NCI-H322M lung 106% | HOP-62 NSCLC 96.8% | NCI-H460 lung 112% | HOP-92 NSCLC 112% | NCI-H522 lung 93.9% | A549/ATCC NSCLC 105% | 786-0 renal 104% | COLO 205 colon 114% | DU-145 prostate 110% | K-562 leukemia 102% | MALME-3M melanoma 80.5% | MDA-MB-231 breast 101% | RXF 393 renal 105% | SF-268 CNS 103% | SF-295 CNS 99.1% | SF-539 CNS 99.1% | UACC-257 melanoma 108%
